Test results: PubChem BioAssay (NCI)
Several values for one entry are separate records, joined by “and”; a condition that tells them apart may be missing. Identical values can stand only once. This is part of a sample that, as a whole, favours compounds with a hit. Of some 83,000 tested, about 20% had one in any assay.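 Treatment: one concentration, 48 hours, 96-well format. Scoring: percent growth, with anything below 10 considered active.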 A number with no mark means an inactive call. Activity calls are given as the source filed them.

tested on: MDA-MB-468 breast; assay: NCI-60 one-dose screen, 48 h (100 = growth as untreated, 0 = no growth, -100 = all killed); settings: 10 µM unless noted

Structure (SMILES) | growth
CC(=O)Cc1nsc(NC(=O)c2ccoc2COc2ccccc2)n1 | 124%
COc1ccc(C/C(C)=C(\c2ccc(O)cc2)c2ccc(OCCN3CCCC3)cc2)cc1 | 124%
COc1ccc(-c2nc(SCC(=O)Nc3nc4ccc(C)cc4s3)[nH]c(=O)c2C#N)cc1OC | 100%
O=C1OC(c2ccc(-c3ccccc3)cc2)=C/C1=C/c1cccs1 | -47.5% (active)
O=C(Nc1ccc(F)cc1)c1c(NC(=O)C(F)(F)F)sc2c1CCCCC2 | -17% (active)
Nc1ccc(-c2nn3c(CCC(=O)c4nc5ncccc5[nH]4)nnc3s2)c(O)c1 | 74.6%
COc1ccc2c(c1)sc1nc(-c3ccccc3)c(-c3cccc4ccccc34)n12 | 11.5%
NC1=C(c2nn[nH]n2)C(c2ccccc2Cl)c2ccc3ccccc3c2O1 (stereo not given) | 55.3%
COc1ccc2nc(-c3ccc(Cl)cc3)cc(-c3nnc(SC/C(=N\O)c4ccccc4)n3-c3ccccc3)c2c1 | 60.4%
CCOC(=O)c1c(NCC(=O)Nc2cccc([N+](=O)[O-])c2)sc2c1CCCC2 | -77.2% (active)
CC(C)c1ccccc1NC(=O)N1CCC(C(C)C)CC1 | 99.8%
CS(=O)(=O)Nc1cc(-c2ccc3ncc(C#N)c(Nc4ccc(F)c(Cl)c4)c3c2)cnc1Cl | -48.7% (active)
Nc1nc2c([nH]1)c1[nH]c3ccccc3c1c1[nH]c3ccccc3c21 | -57.2% (active)
Oc1ccc(CSc2nnc(-c3ccc(Cl)cc3)o2)c2cccnc12 | 26.3%
C#Cc1cccc(NC(=O)c2ccc(Cl)cc2Cl)c1 | 102%
O=C1C=CC(=O)N1c1cccc(Cl)c1 | 86.7%
CCOC(=O)Nc1ccc2c(c1)/C(=N\NC(=S)NC)c1ccccc1-2 | 86.8%
CCOC(=O)c1[nH]c2c(c1C)-c1[nH]c(=O)c(S(=O)(=O)c3ccccc3)cc1SC2 | 23.9% [100 µM]
C#CCOc1cccc(/C(N)=N/C(N)=N/c2nc3ccccc3s2)c1 | 76.4%
COc1ccc(/C=C/c2nc(N3CCOCC3)c3cc(F)c(F)cc3n2)cc1OC | -6.96% (active)

Structure (SMILES) | growth
O=C(/C=C/c1cc2ccccc2[nH]c1=O)c1ccc(O)cc1 | 0.877% (active)
COc1cc(C(C)n2cc(-c3ccccc3)nn2)ccc1OC1CCCC1 (stereo not given) | 5.07% (active)
CCCCCCCCCCCC(=O)C(CCCCCCCCCC)C(=O)Nc1ccccc1 (stereo not given) | 109%
CSc1nc2sc3cc(Cl)c(Cl)cc3n2c(=N)c1C#N | 72.6%
O=C(Nc1ncc([N+](=O)[O-])s1)c1cccc([N+](=O)[O-])c1 | 28.1%
COc1ccc(-c2c3c(N)c4c(nc3nc3c2c(C)nn3-c2ccccc2)CCCC4)cc1 | 70.3%
CCN(CC)CCCC(Cc1ccccc1)Nc1c2ccc(Cl)cc2nc2ccc(OC)cc12 (stereo not given) | -72.3% (active)
COc1cc(-c2cncn2-c2ccc(-c3nc4ccc(F)cc4s3)cc2)ccc1F | 56.8%
Nc1nc(N)c(-c2ccc(Cl)cc2)c(/C=C/c2ccc([N+](=O)[O-])cc2)n1 | 64.7%
CO[C@H]1/C=C/O[C@@]2(C)Oc3c(C)c(O)c4c(c3C2=O)C(=O)C(/C=N/N(c2ccccc2)c2ccccc2)=C(NC(=O)/C(C)=C\C=C\[C@H](C)[C@H](O)[C@@H](C)[C@@H](O)[C@@H](C)[C@H](OC(C)=O)[C@@H]1C)C4=O | -2.58% (active)
C[C@@H]1C(=O)N(C[C@@H](Cc2ccccc2)NC(=O)OCc2ccccc2)[C@]1(Cc1ccccc1)C(=O)OCc1ccccc1 | 26.1%
O=C1OC2(c3ccccc31)c1ccc(O)c(O)c1Oc1c2ccc(O)c1O | 96.8% and 113%
COc1cc2c(c(OC)c1OC)C(=O)CC(c1cccc(NC(=O)c3ccc(Br)cc3)c1)O2 (stereo not given) | 12.1%
CCOC(=O)c1ccc(NC(=O)Nc2nccs2)cc1 | -30.4% (active)
NC(=O)CC1C=CCC1 (stereo not given) | 111%
O=c1c2cccc3c(Nc4ccc(F)cc4)ccc(c32)c2nc3ccccc3n12 | -43.8% (active)
Cc1ccc(S(=O)(=O)Nc2ccc(-c3cc(-c4cccc(F)c4)c(C#N)c(=O)[nH]3)cc2)cc1 | 67.9%
Cc1ccc2nc3ccccc3c(NCc3ccccc3)c2c1 | -11% (active)
CCCCCCCCCCCCCCCC(=O)NS(=O)(=O)OC[C@H]1O[C@@H](n2cnc3c(N)ncnc32)[C@H](O)[C@@H]1O | -51.5% (active)
O=C1/C(=C/c2cccc([N+](=O)[O-])c2)COc2ccc(O)cc21 | 36.9%
